# Reference: PubChem BioAssay AID540256 (National Center for Advancing Translational Sciences (NCATS), 2011)
# The campaign covered roughly 300,000 compounds. About 3,700 (1.2%) were called active. Inconclusive results (about 20%) are left out. What follows is part of a selection rich in actives, with near analogues and random picks from the rest. Unmarked numbers belong to inactive results. The call rests on the fitted dose curve; tested in HEK293 cells.
# Test: qHTS for Inhibitors of binding or entry into cells for Lassa Virus; further: nearly all actives have a fitted effect of over 50% in size
# Conditions: Lassa virus pseudotype entry inhibition, cell reporter; series mostly up to 37.9 µM; activity change, negative = inhibition: at the top concentration
# On the % scale 0 is the no-effect control and ±100 the full control effect; potency means the concentration at half of the fitted maximal effect.
SMILES,"activity change, negative = inhibition",Potency
COc1ccc2c(CNCCc3ccccc3C)c(C(=O)O)n(Cc3ccccc3C)c2c1,-8.31% [at 46.1 µM],–
Cc1csc(=O)n1CC(=O)Nc1ccc(S(C)(=O)=O)cc1,-0.731% [at 46.1 µM],–
O=C(CN1CCN(c2ccc(O)cc2)CC1)NC1CCCc2ccccc21 (centres undefined),-29.6%,–
OC1CCCN(c2ncnc3c2nnn3Cc2c(F)cccc2Cl)C1 (centres undefined),–,6.31 µM (active)
COc1cccc(C(=O)OCc2cc(=O)oc3c(C)c(C)ccc23)c1OC,1.76%,–
COc1cc(C(c2c(NC(=O)c3ccco3)sc(C)c2C)N2CCOCC2)cc(OC)c1OC (centres undefined),-2.37%,–
CCc1ccc(NS(=O)(=O)c2ccc3[nH]cc(C(=O)NCCc4cccc(C)c4)c(=O)c3c2)cc1,11.7% [at 46.1 µM],–
N#Cc1ccccc1S(=O)(=O)N1CCN(C(=O)c2cc(-c3ccccc3)nn2-c2ccccc2)CC1,-31.9%,–
CC(=O)c1ccc(S(=O)(=O)NC2CC(=O)N(c3ccc4c(c3)OCCO4)C2)cc1 (centres undefined),-2.24%,–
CCOc1nc(-c2ccc(OC)cc2)ccc1-c1noc(-c2cc(OC)c(OC)c(OC)c2)n1,3.47%,–
O=C(CCNC(=O)c1ccccc1Cl)NN=Cc1ccco1,8.83%,–
COc1cccc(-c2nnc(NC(=O)c3ccc(S(=O)(=O)N(CC(C)C)CC(C)C)cc3)o2)c1,–,7.08 µM (active)
O=C(CSc1nncs1)NC1CCCc2ccccc21 (centres undefined),14% [at 46.1 µM],–
CC(C)Cn1cnc2c1c(=O)n(CC(=O)NN)c(=O)n2Cc1ccccc1,8.73%,–
O=C(Nc1ccc(Cl)c(Cl)c1)c1ccccc1NC(=O)C1CC=CCC1C(=O)O (centres undefined),16.9% [at 46.1 µM],–
COc1ccc(C(=O)N2CCN(c3ccc(C(C)=O)cc3F)CC2)cc1S(=O)(=O)NC1CC1,-10.2%,–
O=C(Nc1cccc(S(=O)(=O)N2CCCCC2)c1)c1ccc2c(c1)OCO2,-18.9%,–
CCCn1c(C)cc(-c2csc(NC(=O)CCc3nc4ccccc4c(=O)[nH]3)n2)c1C,13.6%,–
CCOc1ccccc1/C=N/Nc1nc2ccccc2o1,-2.18%,–
O=C(Nc1c[nH]c(=O)[nH]c1=O)OCc1ccccc1,25% [at 46.1 µM],–
CCOc1ccc(NC(=O)CN(C)C(=O)Cc2sc(C)nc2-c2ccc(F)cc2)cc1OCC,19.5%,–
O=C(/C=C\NCC(=O)c1ccccc1)c1ccccc1,0.347%,–
CC(C)(C)OC(=O)NNc1c2ccccc2nc2ccccc12,–,12.6 µM (active)
Cn1c(SCC(=O)N2CCCc3ccccc32)nc2ccccc2c1=O,–,12.6 µM (active)
O=C(CCC1CCCCC1)Nc1cc(C(F)(F)F)ccc1N1CCOCC1,-7.6%,–
CC(=O)Nc1ccn(Cc2c(F)cccc2Cl)n1,23.3%,–

SMILES,"activity change, negative = inhibition",Potency
CSCCC(NS(=O)(=O)c1ccc(C)cc1)C(=O)N(C)CC(=O)Nc1ccccc1Br (centres undefined),-7.64%,–
COc1ccc(C)cc1Nc1nc(C)nc2c1oc1ccccc12,-17.2%,–
CC(=O)c1ccc(NC(=O)COc2ccccc2-c2nc(-c3ccccc3)no2)cc1,3.33% [at 46.1 µM],–
O=C(c1ccc(Cl)c(S(=O)(=O)N2CCCCC2)c1)N1CCCCCC1,2.43%,–
O=C(c1cccs1)n1nc(NCc2ccccc2)nc1NCc1ccccc1,–,10 µM (active)
COc1ccc(N2CCN(C(=O)COC(=O)c3cccc(S(=O)(=O)Nc4ccccc4OC)c3)CC2)cc1,-29.3%,–
Cc1ccc(-n2cnc3cc(C(=O)NCCC4=CCCCC4)ccc32)cc1Cl,12.8% [at 46.1 µM],–
COc1ccccc1N(C)S(=O)(=O)c1ccc(Cl)c(C(=O)Nc2ccncc2)c1,-8.77%,–
Cc1ccc(C(=O)NCC(=O)OCC(=O)NC2CCCCCCC2)cc1,-7.65% [at 46.1 µM],–
O=C(Nc1cc(S(=O)(=O)N2CCCCC2)ccc1Cl)C1COc2ccccc2O1 (centres undefined),-24.8%,–
CC(C)(C)NCC(O)COc1cccc2[nH]c(=O)[nH]c12 (centres undefined),-18.2%,–
COc1ccc(N(CC(=O)Nc2cc(OC)cc(OC)c2)S(=O)(=O)c2c(C)n[nH]c2C)cc1,-22.8% [at 46.1 µM],–
O=C(NC(=O)c1ccccc1)NC(=O)c1ccccc1,3.38%,–
Cc1ccc(-n2ncc3c2CC(C)(C)CC3NC(=O)Cc2c(C)noc2C)cc1 (centres undefined),-1.13%,–
COC(=O)c1ccc(NS(=O)(=O)c2cc3c4c(c2)C(C)C(=O)N4CCC3)cc1 (centres undefined),-10.9%,–
COC(=O)c1cc(C(=O)OC)n2ccc3cc(OC)c(OC)cc3c12,21.2% [at 14.3 µM],–
C/C(=N\NC(=S)NCc1ccccc1)c1ccc(Cl)cc1,–,5.8 µM (active)
CCOc1ccc2[nH]c(=O)c(CN(CCCO)S(=O)(=O)c3ccc(F)cc3)cc2c1,-23%,–
Cc1cccc(NC(=S)N2CCC(C(=O)c3ccc(F)cc3)CC2)c1,1.61% [at 46.1 µM],–
CN1C(c2ccc(F)cc2)=CS/C1=C(/C#N)c1nnc2n1-c1ccccc1SC2,-0.937% [at 46.1 µM],–
Cc1ccc2oc(=O)c3cnn(CC(=O)N4CCN(c5cccc(Cl)c5)CC4)c3c2c1,-7.95% [at 46.1 µM],–
CC(C)NC(=O)c1ccc(Cl)cc1Cl,12.8% [at 46.1 µM],–
CC(=O)OC1C2(CC3N4C(=O)C5(CO)SSC4(CC31O)C(=O)N5C)OC(C)C(C)(C)C2=O (centres undefined),–,1.58 µM (active)
O=C(CN1CCC(NC(=O)Nc2ccccc2)CC1)Nc1cccc([N+](=O)[O-])c1,9.38%,–
CC(OC(=O)c1ccc(Cl)cc1O)C(=O)NCCC1=CCCCC1 (centres undefined),2.74%,–
Oc1cc2c(cc1O)CN(C(=S)NCCc1ccc(Cl)cc1)CCC2,–,11.6 µM (active)

SMILES,"activity change, negative = inhibition",Potency
O=C(NNC(=O)c1ccc(-c2ccccc2)cc1)Nc1ccccc1,11.5% [at 46.1 µM],–
CCc1ccc(NC(=O)CN2CCC(C(=O)c3ccc(OC)cc3)CC2)cc1,4.84% [at 46.1 µM],–
O=C(CC(O)(C(F)(F)F)C(F)(F)F)Nc1ccc(Cl)c(Cl)c1,–,4.61 µM (active)
O=C(Nc1ccc2nc(SCCOc3ccccc3)sc2c1)c1ccco1,6.39% [at 46.1 µM],–
CCOC(=O)c1csc(CCNC(=O)c2oc3c(Cl)cc(C)cc3c2C)n1,6.59%,–
COc1ccc(Cl)cc1NC(=O)NCC1CCN(Cc2ccccc2F)CC1,-5.4% [at 46.1 µM],–
CC(Nc1ccc([N+](=O)[O-])cc1[N+](=O)[O-])c1ccccc1 (centres undefined),0.308%,–
CSc1ccccc1N1CCN(CCCCCC(=O)NC2CCCc3ccccc32)CC1 (centres undefined),–,11.6 µM (active)
CCCN(CCC)c1nc2c(C)cccn2c(=O)c1/C=C1/SC(=S)N(Cc2ccco2)C1=O,-2.89% [at 46.1 µM],–
CC(CCc1ccccc1)NC(=O)COC(=O)c1ccc(F)cc1 (centres undefined),2.34% [at 46.1 µM],–
O=S(=O)(c1ccc(Br)cc1)c1nc(-c2ccccc2)oc1NCc1cccnc1,-22.6%,–
COc1ccc(C2=Nc3cc(C)ccc3OC2)cc1,–,10 µM (active)
CCOc1ccccc1-c1nc(CN2CCC(C(=O)N3CCOCC3)CC2)c(C)o1,1.92%,–
O=C(O)c1ccc(N/N=C/c2cn(-c3ccccc3)nc2-c2cccs2)cc1,–,5.01 µM (active)
Cc1noc(COc2ccccc2OCC(O)CNC(C)(C)C)n1 (centres undefined),-8.37%,–
CCC1([N+](=O)[O-])COC(c2ccc(C(C)C)cc2)OC1 (centres undefined),0.913% [at 46.1 µM],–
O=C(Nc1ccc(N2CCOCC2)cc1)c1ccc2c(c1)OCO2,-22.7%,–
O=C(COC(=O)c1ccc(Oc2ccccc2)cc1)Nc1nnc(-c2ccccc2)o1,11.2%,–
CCOc1ccc(NC(=O)c2cn(C3CCCCC3)c(=O)c3c2c2ccccc2n3C)cc1,7.33% [at 46.1 µM],–
COc1cccc(-c2nc(S(=O)(=O)c3ccc(C)cc3)c(NCc3ccccc3)o2)c1,–,10 µM (active)
Oc1ccc(Cl)cc1/C=N/c1nc2ccccc2[nH]1,-23.6% [at 14.3 µM],–
Cc1ccc(-c2csc(NC(=O)c3cccs3)n2)cc1,0.307%,–
O=C1c2ccccc2C(=O)N1CCCCCCN1C(=O)c2ccccc2C1=O,0% [at 46.1 µM],–
CC1(C)C/C(=N/Nc2ccc([N+](=O)[O-])cc2[N+](=O)[O-])C(C)(C)O1,-0.704%,–
Cc1ccc(S(=O)(=O)N2CCC(=O)N([C@H](COCc3ccccc3)C(C)C)CC2)cc1,-26.5% [at 46.1 µM],–
O=C(Nc1ncccc1O)c1ccc(S(=O)(=O)N2CCCC2)cc1,-16.6%,–

SMILES,"activity change, negative = inhibition",Potency
CCN1CCC2(CC1)N=C(c1ccc(F)cc1)C(=S)N2C(=O)c1ccc(C)cc1,–,8.91 µM (active)
CCOC(=O)N1CCN(C(=O)COc2ccc3oc4c(c3c2)CCCC4)CC1,–,10 µM (active)
Cc1ccccc1CCNC(=O)C1CCC(=O)N(Cc2ccc(Cl)cc2)C1 (centres undefined),-1.95%,–
COCCN(C(=O)C(C)N1C(=O)c2ccccc2C1=O)c1c(N)n(CC(C)C)c(=O)[nH]c1=O (centres undefined),10.8%,–
Cc1ccc(S(=O)(=O)N(CC(=O)N2CCc3ccccc3C2)c2cccc(Cl)c2)cc1,–,14.1 µM (active)
CSCCC(NC(=O)COc1ccccc1)C(=O)OCc1ccc(Cl)cc1 (centres undefined),3.24%,–
COC(=O)c1ccc(C(=O)OC)c(NC(=S)N2CCN(c3ccc(F)cc3)CC2)c1,0.467%,–
O=C(Cn1cnc2ccccc2c1=O)NNC(=O)c1ccccc1F,19.1%,–
COC(=O)Nc1nc2ccc(Oc3ccc(NC(=O)Nc4cccc(Cl)c4)cc3)cc2[nH]1,–,6.28 µM (active)
O=C1c2ccccc2C2=Nc3ccccc3SC(c3ccccc3F)C12 (centres undefined),–,20.6 µM (active)
CCc1nnc(SCc2c(F)cccc2Cl)c2cc3sccc3n12,-13.9% [at 46.1 µM],–
COc1cc(NC(=O)c2ccccc2NS(=O)(=O)c2ccc(Cl)s2)cc(OC)c1,–,11.2 µM (active)
Cc1cccc(C(=O)N[C@H](C(=O)NCc2cccs2)C(C)C)c1,0.171%,–
CC(=O)c1c(C)[nH]c(C(=O)N2CCN(S(=O)(=O)c3ccc(F)c(F)c3)CC2)c1C,-4.88%,–
CCC1(C)Cc2c(sc3nc(SC)[nH]c(=O)c23)CO1 (centres undefined),17.9%,–
Cc1ccc(/C=N/NC(=O)COc2ccccc2-c2ccccc2)cc1,–,1.64 µM (active)
COc1ccccc1C(=O)c1ccccc1C(=O)c1ccccc1,-0.819% [at 46.1 µM],–
COc1cccc2c1C(=O)c1c(O)c3c(c(O)c1C2=O)CC(O)(C(C)=NNC(=O)c1ccc(Cl)c(Cl)c1)CC3OC1CC(N)C(O)C(C)O1 (centres undefined),–,0.398 µM (active)
CN(N)c1nc(N2CCCC2)nc(N2CCCC2)n1,3.32%,–
CSc1ncc(Sc2ccccc2)c(C(=O)O)n1,-7.12%,–
COc1cccc(C=CC(=O)C=CC=Cc2ccccc2)c1,8.13% [at 46.1 µM],–
NC(=O)c1nsc(C(=O)N(CCCN2CCOCC2)C(C(=O)NC2CCCCC2)c2ccc(Cl)cc2)c1N (centres undefined),-6.35% [at 46.1 µM],–
O=C(Nc1cccc([N+](=O)[O-])c1)c1ccc2c(c1)OCO2,-0.181%,–
COc1cccc(CNC(=O)c2ccc3c(c2)sc2nc(-c4cccc(OC)c4)cn23)c1,-0.598% [at 46.1 µM],–
CC(C)(C)c1ccc(Oc2ccc(N)cc2)cc1,–,0.651 µM (active)
CCOc1ccc(C(=O)CCC(=O)NC2=NCCS2)cc1,2.25%,–
